# Reference: ChEMBL document CHEMBL3988442, “University of Dundee, Small-Polar-MMV Screening Library” (2021)
# Among all 85,000 compounds or so, about 440 (0.52%) showed an effect of 50% or more. Only a selection was taken, and strong results are over-represented in it overall.
# Test: In vitro enzyme assay to detect hydrolysis of chlorophenol red-beta-D-[…] directly proportional to the number of Toxoplasma stably expressing beta-galactosidase
# Type: functional, organism-based, Toxoplasma gondii
# Parameters: scale not given: in the data most compounds retested in dose-response had high values
Structure (SMILES),Percent Effect (50 µM),Percent Effect (10 µM)
N#CCC(=O)Nc1ccc(N2CCOCC2)cc1,-1.188%,
CC(Cc1ccco1)NS(=O)(=O)N1CCOCC1 (stereo unspecified),99.87%,
Cn1nc(-c2nc(C(C)(C)C)no2)ccc1=O,3.371%,
OC1CCN(Cc2c(-c3ccco3)[nH]c3ncccc23)CC1,,-9.681%
Cc1c(C(=O)N2CCCN(S(C)(=O)=O)CC2)cnn1C,,-3.056%
Cc1cccc(NC(=O)C2CCCNC2)n1 (stereo unspecified),-13.07%,
COc1ccc(C(C)N(C)Cc2c(C(C)C)[nH]c3ncccc23)cc1 (stereo unspecified),,-0.3537%
Cn1cc(NC(=O)CC2C=CCC2)cc(Br)c1=O (stereo unspecified),-2.451%,
COc1ccc(NCC(=O)N2CCNC(=O)C2)c(C)c1,52.04%,
CNc1cccc2cccnc12,-1.4%,
Cc1nc2cc(C3CCN(Cc4ccccc4F)C3)nn2c(O)c1C (stereo unspecified),,15.76%
O=C(c1cnccn1)N1CCc2ncc(CN3CCOCC3)n2CC1,,-7.352%
NCc1cc2c([nH]c1=O)CCC2,5.937%,
COc1c(C(=O)NCC2CCCO2)nnn1Cc1ccccc1 (stereo unspecified),,62.42%
Cc1nn(C)c2c(NCc3cccnc3)nc(C(C)C)nc12,,25.8%
C=C(C)C(C)(C)C(=O)N[C@@H]1COCC[C@H]1O,16.24%,
N[C@@H]1CC[C@H](C(=O)NCc2csc(N3CCCC3)n2)C1,62.86%,
CSCCC(=O)NC(C1CCNCC1)[C@H]1C[C@H](O)C1 (stereo partly specified),2.303%,
Cc1cc(C)n(CC2CCCN2CCS(C)(=O)=O)n1 (stereo unspecified),,-2.075%
COc1cc(OC)cc(N2CC(N)CC2=O)c1 (stereo unspecified),17.36%,
Cc1cc(C(=O)Nc2cccc(C[S+](C)[O-])c2)on1 (stereo unspecified),98.42%,

Structure (SMILES),Percent Effect (50 µM),Percent Effect (10 µM)
COc1cccc(CNCC2CN(C)CCO2)c1 (stereo unspecified),,-20.59%
Cc1cc(F)cc(C(=O)N(C)C(C)CN)c1 (stereo unspecified),-5.582%,
Cn1cc(C(N)=O)c(NCc2ccc(F)c(C#N)c2)n1,-8.67%,
c1cnn(CCCNCCCn2cccn2)c1,0.4357%,
CC(O)CN(CCN)C(=O)OC(C)(C)C (stereo unspecified),-7.411%,
Cn1cc(CN2CCn3cc(Cn4cccn4)nc3C2)cn1.O=C(O)C(F)(F)F,,96.45%
COc1ncccc1-c1csc(NCCSC)n1,98.47%,
Cc1c(N)cnn1C1CCOCC1,-9.55%,
CCOc1ccccc1C(=O)N1CCC(N)CC1,9.165%,
O=C(CCN1C(=O)CCC1=O)Nc1ccc(F)cc1,6.107%,
CN(C)C(=O)c1ccc(Oc2ncccn2)cc1,-3.725%,
O=C(N1CCC(Oc2ccncc2)C1)C1(c2cccc(F)c2)CC1 (stereo unspecified),,4.06%
NC(=O)CCSc1nnc(N2CCCC2)n1C1CC1,10.69%,
CCc1nsc(N2CC(CO)C2)n1,7.559%,
O=C(NCC1CCCO1)c1cnn2cccnc12 (stereo unspecified),-4.539%,
CC(C)NC(=O)Nc1nc2c(s1)CN(C(=O)NCc1cccs1)CC2,,56.34%
O=C1CCCN1CCCNCc1cccs1,4.585%,
CN1Cc2ccccc2CC1=O,-6.86%,
O=C(c1ccc(-c2ccc(O)nc2)s1)N1CCCCCC1,,59.06%
c1ccc(COCc2nc(C3CCCNC3)no2)cc1 (stereo unspecified),-2.705%,
